A short description of test [1]: Nuclear factor erythroid 2-related factor 2/antioxidant responsive element (Nrf2/ARE) small molecule agonists: qHTS cell viability counter screen in human keratinocytes (AID 1919968; active means well fitted curve in the direction sought with a large enough effect in the repeat runs; an effect the other way counts as inactive or inconclusive; further: nearly all actives have a fitted effect of over 55% in size; further: potency means the concentration at half of the fitted maximal effect). A digest of the protocol:
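After a 5 h attachment period, ARE-reporter keratinocytes were dosed with compounds in DMSO and then cultured 23 h at 37 C. Cell viability came from CellTiter-Fluor signal read after a further 1 h.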
For orientation: qHTS replaces the single test concentration by a dilution series.

Test [2] can be described thus: Nuclear factor erythroid 2-related factor 2/antioxidant responsive element (Nrf2/ARE) small molecule agonists: luciferase reporter gene qHTS assay in human keratinocytes (AID 1919969; further: nearly all actives have a fitted effect of over 35% in size; further: potency means the concentration at half of the fitted maximal effect). (In a reporter assay the amount or activity of a reporter protein is the signal.)
Test [3] deals with Gonadotropin-releasing hormone receptor (Homo sapiens) (UniProt P30968). Description: Human gonadotropin-releasing hormone receptor (GnRHR) small molecule agonists, calcium flux assay in GnRHR-HEK293 cells (AID 1920063). Further: nearly all actives have a fitted effect of over 35% in size. Summed up:
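We seeded human GnRHR-expressing HEK293 cells for 18 hours, loaded them with calcium dye for an hour at 37 C, added test compounds, and recorded fluorescence intensity kinetically for three minutes.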

Test [4] concerns the target KiSS-1 receptor (Homo sapiens) (UniProt Q969F8). Description: Human kisspeptin (KISS1R) small molecule agonists, calcium flux assay in KISS1R-HEK293 cells (AID 1920064; active means well fitted curve in the direction sought with a large enough effect in the repeat runs; an effect the other way counts as inactive or inconclusive). A digest of the protocol: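 Kinetic calcium assay, 1 s sampling over 3 min at Ex/Em 480/540, in HEK293 cells engineered with human KISS1R; compounds delivered in DMSO after 1 h dye loading.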
(In general: A change in cytosolic calcium serves as a functional read-out for many receptors and channels.)

Test [5] is described as follows: G protein-coupled receptor (GPCR) small molecule agonists, calcium flux assay: HEK293 wild type cell line counter screen (AID 1920065). Summed up: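 Calcium-sensitive dye, loaded 1 h at 37 C into cells cultured 18 h, reports compound-evoked calcium release as fluorescence (Ex/Em 480/540), measured over 3 min. Agonist mode; 15-point titrations, triplicate.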
Test [6] is described as follows: p53 small molecule agonists, cell-based qHTS assay with human liver microsomes (AID 1963577).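 Further: p53 response element beta-lactamase reporter cells with liver microsomes plus NADPH.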 Summed up: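 With metabolic activation: human liver microsomes (0.5 mg/mL final) plus NADPH (0.5 mg/mL final) added alongside compounds to p53RE-bla cells; 16 h 37 C exposure; beta-lactamase read by LiveBLAzer fluorescence.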
A short description of test [7]: p53 small molecule agonists, cell-based qHTS assay with rat liver microsomes (AID 1963578). A digest of the protocol:
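Metabolic activation by rat liver microsomes and NADPH, each 0.5 mg/mL final, added right after compounds to p53RE-bla reporter cells (4,000/well, plated 5 h earlier). 16 h at 37 C, then LiveBLAzer substrate for 2 h at room temperature in the dark; fluorescence read-out.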

Test [8] can be described thus: p53 small molecule agonists, cell-based qHTS assay with human liver microsomes: qHTS cell viability counter screen (AID 1963579). Further: nearly all actives have a fitted effect of over 45% in size. A digest of the protocol: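 Metabolic activation used human liver microsomes and NADPH, both 0.5 mg/mL final, over 16 hours at 37 C on p53RE-bla cells (4,000/well). Cytotoxicity measured by CellTiter-Glo luminescence, 30 min at room temperature.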

Test [9] is described as follows: p53 small molecule agonists, cell-based qHTS assay with rat liver microsomes: qHTS cell viability counter screen (AID 1963580). Further: nearly all actives have a fitted effect of over 45% in size. A digest of the protocol:
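Intracellular ATP, by CellTiter-Glo luminescence, defines viability. HCT-116 p53RE-bla cells, 4,000 per well, were compound-treated in the presence of rat liver microsomes and NADPH for 16 h at 37 C.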

A short description of test [10]: p53 small molecule agonists, cell-based qHTS assay: qHTS cell viability counter screen (AID 1963581). Further: nearly all actives have a fitted effect of over 45% in size. A digest of the protocol:
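Following 5 h attachment, HCT-116 p53RE-bla cells took up compound for 16 h at 37 C; the reporter was read with B/G FRET substrate (2 h RT), and viability then via CellTiter-Glo ATP luminescence.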

Test [11] is described as follows: p53 small molecule agonists, cell-based qHTS assay (AID 1963582; active means well fitted activation curve with a large enough effect in the signal ratio in the repeat runs, not every such curve was filed as active; the % refers to the signal ratio). A digest of the protocol: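 In this cell-based concentration-response screen, a p53 response element drives beta-lactamase; cells received DMSO-borne compounds after 5 h culture and were incubated a further 16 h before FRET substrate development.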
Test [12] has as its target 5-hydroxytryptamine receptor 2A (Homo sapiens) (UniProt P28223). As to the kind of experiment: 5-hydroxytryptamine receptor 2A (HTR2A) small molecule antagonists, cell-based qHTS assay (AID 1963586). Further: nearly all actives have a fitted effect of over 45% in size. A digest of the protocol: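 Antagonist-mode intracellular calcium assay: DOI (4 nM) added after 5 min compound pre-incubation at room temperature to dye-loaded HTR2A-CHO cells. Fluorescence followed for 3 min, sampled every second.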

Test [13] shares this target. As to the kind of experiment: 5-hydroxytryptamine receptor 2A (HTR2A) small molecule agonists, cell-based qHTS assay (AID 1963587). Further: nearly all actives have a fitted effect of over 30% in size. A digest of the protocol: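 Kinetic calcium-flux fluorescence (2 min, 1 sec intervals) after compound addition in agonist mode. HTR2A-CHO cells were cultured 18 h, then dye-loaded 1 h at 37 C.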
The target of test [14] is Muscarinic acetylcholine receptor M1 (Homo sapiens) (UniProt P11229). Description: Cholinergic receptor muscarinic 1 (CHRM1) small molecule antagonists, cell-based qHTS assay (AID 1963588). Further: nearly all actives have a fitted effect of over 40% in size. Further: potency means the concentration at half of the fitted maximal effect. Summed up:
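CHRM1-CHO calcium-flux assay, antagonist mode. Cells were seeded 18 h, dye-loaded 1 h at 37 C and given compound for 5 min at RT, then acetylcholine was added at 50nM. FDSS fluorescence was read 3 min; 15 concentrations, three runs.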

Test [15] shares this target. Description: Cholinergic receptor muscarinic 1 (CHRM1) small molecule agonists, cell-based qHTS assay (AID 1963589). Further: nearly all actives have a fitted effect of over 35% in size. Summed up:
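Measures agonist-induced intracellular calcium rise. Stable human CHRM1 CHO line, 1 h dye load at 37 C, compounds from DMSO, kinetic fluorescence read.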

A short description of test [16]: cAMP Responsive Elements (CRE) small molecule agonists, cell-based qHTS assay (AID 1963590). A digest of the protocol:
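A CRE-responsive beta-lactamase reporter in HEK 293T cells was used. Treatment ran 3 h at 37 C; detection used LiveBLAzer B/G FRET substrate for 2 h at room temperature.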

In test [17] the target is Beta-2 adrenergic receptor (Homo sapiens) (UniProt P07550). As to the kind of experiment: Adrenergic beta2 receptor (ADRB2) small molecule antagonists, cell-based qHTS assay (AID 1963592). Further: series mostly up to about 92 µM; nearly all actives have a fitted effect of over 50% in size. A digest of the protocol: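 Cells (CHO, stable ADRB2 overexpression) incubated 18-20hr at 37C; compounds added from DMSO; agonist mix (1nM isoproterenol, 100uM IBMX, 25uM Ro-20-1724) added; 0.5hr RT; d2-cAMP and anti-cAMP-cryptate added; 1hr RT; 665/615 nm read.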
Sequence of Beta-2 adrenergic receptor (Homo sapiens) (P07550 whole entry, looked up): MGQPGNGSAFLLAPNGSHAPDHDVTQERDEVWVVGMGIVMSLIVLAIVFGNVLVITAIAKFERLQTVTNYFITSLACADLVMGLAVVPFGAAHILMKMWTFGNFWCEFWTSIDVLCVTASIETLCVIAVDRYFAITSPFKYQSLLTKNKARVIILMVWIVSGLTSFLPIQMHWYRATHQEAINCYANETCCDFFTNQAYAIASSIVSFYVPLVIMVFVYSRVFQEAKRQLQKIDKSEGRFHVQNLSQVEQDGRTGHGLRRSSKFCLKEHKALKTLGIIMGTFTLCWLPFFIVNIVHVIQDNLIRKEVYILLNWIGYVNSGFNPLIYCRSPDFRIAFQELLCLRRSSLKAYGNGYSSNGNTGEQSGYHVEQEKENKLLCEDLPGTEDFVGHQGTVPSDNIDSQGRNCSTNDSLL

For test [18], the target named is D(2) dopamine receptor (Homo sapiens) (UniProt P14416). Description: Dopamine D2 receptor (DRD2) small molecule agonists, cell-based qHTS assay (AID 1963594). Further: nearly all actives have a fitted effect of over 35% in size. Summed up: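 cAMP accumulation in DRD2-HEK293 cells measured by HTRF after 1 h detection; compounds added 10 min before NKH477 (200nM […]) forskolin-analogue stimulation, 30 min at room temperature, with Ro20-1724 present at 0.1 mM final.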
Sequence of D(2) dopamine receptor (Homo sapiens) (P14416 whole entry, looked up): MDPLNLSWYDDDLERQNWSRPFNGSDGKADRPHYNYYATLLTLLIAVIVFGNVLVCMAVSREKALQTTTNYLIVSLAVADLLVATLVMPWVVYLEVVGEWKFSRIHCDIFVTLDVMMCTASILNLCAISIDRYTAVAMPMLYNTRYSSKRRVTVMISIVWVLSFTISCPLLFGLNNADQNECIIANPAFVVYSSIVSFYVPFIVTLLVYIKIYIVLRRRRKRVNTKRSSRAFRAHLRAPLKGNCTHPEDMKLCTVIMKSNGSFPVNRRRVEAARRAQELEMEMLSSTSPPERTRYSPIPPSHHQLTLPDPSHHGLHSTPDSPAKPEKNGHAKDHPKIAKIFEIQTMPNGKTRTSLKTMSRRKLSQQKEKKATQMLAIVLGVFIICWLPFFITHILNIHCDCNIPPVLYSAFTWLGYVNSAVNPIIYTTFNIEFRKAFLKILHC

Test [19] shares this target. Description: Dopamine D2 receptor (DRD2) small molecule antagonists, cell-based qHTS assay (AID 1963595; active means well fitted inhibition curve with a large enough effect in the signal ratio in the repeat runs, with a control signal flat; the % refers to the signal ratio). A digest of the protocol: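 HEK293 cells stably expressing DRD2, preincubated with 0.1 mM Ro20-1724 and compounds 10 min, were stimulated with 200 nM NKH477 plus 12 nM quinpirole for 30 min at room temperature; cAMP measured by HTRF (665/620 nm).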
The nature of test [20]: cAMP Responsive Elements (CRE) small molecule antagonists, cell-based qHTS assay (AID 1963591; active means well fitted inhibition curve with a large enough effect in the signal ratio in the repeat runs, not every such curve was filed as active; the % refers to the signal ratio). A digest of the protocol: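 HEK293T cells carrying a CRE-driven beta-lactamase reporter receive compound and NKH477 (0.25 uM final) for 3 h. Fluorescence from LiveBLAzer B/G FRET substrate is read after 2 h at room temperature.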

The values that follow come from PubChem BioAssay (Tox21).

Each structure is given as a SMILES string. Values joined by “and” are separate entries in the source; they are usually repeats but may differ in a detail not shown here. Equal values may be shown once. Results filed as inconclusive are left out. Some compounds were tested as several samples or in several runs, with calls that do not always agree. Active and inactive are the calls of the source. Unless noted, the call rests on the fitted dose curve.
On the % scale 0 is the no-effect control and ±100 the full control effect.

Sequence of 5-hydroxytryptamine receptor 2A (Homo sapiens) (P28223 whole entry, looked up): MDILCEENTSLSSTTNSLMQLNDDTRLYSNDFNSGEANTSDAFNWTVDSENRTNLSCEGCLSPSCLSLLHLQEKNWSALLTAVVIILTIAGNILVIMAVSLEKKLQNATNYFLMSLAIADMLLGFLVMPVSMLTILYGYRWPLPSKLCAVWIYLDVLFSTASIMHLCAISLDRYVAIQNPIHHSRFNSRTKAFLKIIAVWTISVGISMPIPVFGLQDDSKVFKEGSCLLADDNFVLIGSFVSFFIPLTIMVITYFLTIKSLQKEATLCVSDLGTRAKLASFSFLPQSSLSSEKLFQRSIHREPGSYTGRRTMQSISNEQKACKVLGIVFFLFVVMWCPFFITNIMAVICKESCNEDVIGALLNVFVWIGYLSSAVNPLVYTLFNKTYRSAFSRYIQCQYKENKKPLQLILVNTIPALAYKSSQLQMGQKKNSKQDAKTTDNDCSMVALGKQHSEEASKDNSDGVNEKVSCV
Sequence of Gonadotropin-releasing hormone receptor (Homo sapiens) (P30968 whole entry, looked up): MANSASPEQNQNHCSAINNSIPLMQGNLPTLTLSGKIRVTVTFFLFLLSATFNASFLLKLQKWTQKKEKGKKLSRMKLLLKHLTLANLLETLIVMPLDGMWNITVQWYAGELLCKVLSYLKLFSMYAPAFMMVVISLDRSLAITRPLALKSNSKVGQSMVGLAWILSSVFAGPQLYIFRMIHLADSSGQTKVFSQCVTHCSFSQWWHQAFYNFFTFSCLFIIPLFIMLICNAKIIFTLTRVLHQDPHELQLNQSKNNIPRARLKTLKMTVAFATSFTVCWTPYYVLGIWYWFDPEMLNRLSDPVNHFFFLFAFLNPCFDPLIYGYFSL
Sequence of KiSS-1 receptor (Homo sapiens) (Q969F8 whole entry, looked up): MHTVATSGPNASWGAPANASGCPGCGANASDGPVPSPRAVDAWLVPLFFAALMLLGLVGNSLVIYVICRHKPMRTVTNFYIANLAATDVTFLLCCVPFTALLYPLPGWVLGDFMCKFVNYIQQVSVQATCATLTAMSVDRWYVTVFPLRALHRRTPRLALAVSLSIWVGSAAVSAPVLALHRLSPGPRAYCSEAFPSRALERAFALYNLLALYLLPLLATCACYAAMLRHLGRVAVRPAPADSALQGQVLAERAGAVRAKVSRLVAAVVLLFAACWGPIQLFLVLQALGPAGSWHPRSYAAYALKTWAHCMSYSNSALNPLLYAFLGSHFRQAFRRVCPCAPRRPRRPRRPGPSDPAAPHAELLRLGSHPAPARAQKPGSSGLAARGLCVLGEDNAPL
Sequence of Muscarinic acetylcholine receptor M1 (Homo sapiens) (P11229 whole entry, looked up): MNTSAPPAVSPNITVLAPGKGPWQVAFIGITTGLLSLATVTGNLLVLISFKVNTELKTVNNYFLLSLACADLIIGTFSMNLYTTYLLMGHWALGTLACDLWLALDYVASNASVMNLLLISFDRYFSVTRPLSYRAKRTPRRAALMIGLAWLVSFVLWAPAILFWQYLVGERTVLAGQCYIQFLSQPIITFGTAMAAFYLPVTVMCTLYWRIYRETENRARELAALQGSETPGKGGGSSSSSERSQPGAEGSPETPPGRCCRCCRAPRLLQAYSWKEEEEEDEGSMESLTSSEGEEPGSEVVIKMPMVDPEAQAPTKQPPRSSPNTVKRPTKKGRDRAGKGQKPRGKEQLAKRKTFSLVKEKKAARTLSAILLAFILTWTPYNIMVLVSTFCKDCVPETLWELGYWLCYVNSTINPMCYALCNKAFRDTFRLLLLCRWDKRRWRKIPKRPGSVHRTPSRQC

As to `O=C1c2cccc(O)c2C(=O)c2c(O)cccc21`, the Potency result in test [1] was “inactive and 3.35 µM (active)”; in test [2] it was 27.6 µM (active). Also, the Potency entry in test [3], in test [4], in test [5], in test [6], in test [7] and in test [8] was “inactive” in each case. In addition, the Potency entry in [9], in test [10], in test [11], in [12], in test [13] and in test [14] was “inactive” each time. Moreover, the Potency result in test [15], in [16], in [17], in [18] and in test [19] was “inactive” in each case.

For `Cc1cccc2cccnc12`, the Potency result in [1], in [2], in [3], in test [4], in test [5] and in test [6] was “inactive” throughout. Moreover, the Potency entry in [7], in test [8], in test [9], in test [10], in [11] and in test [12] was “inactive” throughout. For the same compound, the Potency entry in [13], in [14], in test [15], in test [16], in test [20] and in [19] was “inactive” throughout.

As to `COc1ccc(N)c(OC)c1`, the Potency entry in test [1], in [3], in test [4], in test [5], in test [6] and in test [7] was “inactive” throughout. For the same compound, the Potency result in test [8], in test [9], in [10], in test [11], in test [12] and in test [13] was “inactive” in each case. In addition, the Potency entry in [14], in [15], in [16], in test [20], in test [18] and in [19] was “inactive” in each case. The Potency entry in test [2] is “inactive and 68.6 µM (active)”.

Take `C=CCCCCCCCCCCCCCCCC`: the activity change, negative = cytotoxicity was 2.1% [at 8.39 µM] (inactive) in [1], -5.51% [at 5.99 µM] (inactive) in test [8], -2.99% [at 5.99 µM] (inactive) in test [9] and -20.9% [at 5.99 µM] (inactive) in [10]. Besides, the activity, positive = activation in test [2] was 1.31% [at 8.39 µM] (inactive). Further, the activity change in [3] is 0.969% [at 5.22 µM, stronger effect = higher value] (inactive). The activation was 0.739% [at 6.97 µM] (inactive) in test [4]; -0.775% [at 5.23 µM] (inactive) in test [5]; -1.7% [at 5.99 µM] (inactive) in test [6]; -2.36% [at 5.99 µM] (inactive) in [7]; 2.83% [at 5.99 µM] (inactive) in test [11]; -2.29% [at 7.02 µM] (inactive) in [13]. Besides, the activation in [15] is 1.23% [at 6.97 µM] (inactive); in test [16], 0.435% [at 8.39 µM] (inactive); in test [18] it was 0.185% [at 8.39 µM] (inactive). In addition, the activity, negative = inhibition in test [12] was -3.97% [at 5.62 µM] (inactive); in test [14] it was -31.3% [at 5.58 µM] (inactive). Further, the activity change, negative = inhibition in test [17] was -9.53% [at 8.39 µM] (inactive); in [19] it was -1.92% [at 8.38 µM] (inactive).

As to `NCc1cccc(CN)c1`, the Potency result in test [1], in test [2], in test [3], in [4], in test [5] and in test [6] was “inactive” each time. In addition, the Potency entry in test [7], in [8], in test [9], in test [10], in test [11] and in test [12] was “inactive” in each case. The Potency result in test [13], in [15], in test [16], in test [17] and in test [18] was “inactive” in each case. For the same compound, the Potency in test [14] was 42.1 µM (active).

Consider `C=CCOCC(CO)(COCC=C)COCC=C`, for which the Potency result in [1], in test [2], in test [3], in test [4], in test [5] and in test [6] was “inactive” throughout. Besides, the Potency entry in [7], in [8], in [9], in test [10], in test [11] and in [12] was “inactive” throughout. Further, the Potency entry in test [13], in test [14], in test [15], in test [16], in [17] and in test [18] was “inactive” throughout. Besides, in test [19], the Potency result was “inactive”.

Consider `O=C(c1ccccc1)C1(O)CCCCC1`, for which the Potency entry in test [1], in [2], in test [3], in test [4], in [5] and in [6] was “inactive” in each case. Moreover, the Potency result in test [7], in test [8], in [9], in test [10], in [11] and in [12] was “inactive” throughout. In addition, the Potency result in test [13], in test [14], in test [15], in [16], in test [17] and in test [18] was “inactive” in each case. Besides, in test [19], the Potency entry is “inactive”.

For the compound `CC(C)C(=O)OCCOc1ccccc1`, the Potency result in test [1], in [2], in test [3], in [4], in test [5] and in [6] was “inactive” each time. Besides, the Potency result in test [7], in test [8], in [9], in [10], in [11] and in [12] was “inactive” in each case. For the same compound, the Potency result in [13], in test [14], in test [15], in test [16], in test [20] and in [19] was “inactive” throughout.
